Assay [1] is described as follows: qHTS profiling of the MIPE4 collection as inhibitors of Plasmodium falciparum (3D7) proliferation (AID 743344).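 Note: scaled between DMSO vehicle wells and 0.29 µM artemisinin as full inhibition.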 To be noted: P. falciparum 3D7 in erythrocytes, SYBR Green DNA fluorescence, 72 h; at 28.5 µM unless noted. Summed up: (§1)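 Erythrocytes infected with P. falciparum (0.3% parasitemia, 2.5% hematocrit) incubated with compounds 72 h at 37 C, 5% CO2. Lysis with saponin/Triton buffer containing SYBR Green I, overnight at room temperature in the dark; DNA fluorescence (485/535 nm) normalised to 0.29 uM artemisinin and DMSO.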

Assay [2] is described as follows: qHTS profiling of the MIPE4 collection as inhibitors of Plasmodium falciparum (DD2) proliferation (AID 743345). To be noted: P. falciparum Dd2 in erythrocytes, SYBR Green DNA, 72 h; at 28.5 µM unless noted. The method, boiled down:
as §1
For orientation: In qHTS, concentration-response curves come from the screen itself.

Take `CN(N=O)C(=O)N[C@H]1C(O)OC(CO)[C@@H](O)[C@H]1O` (stereo partly drawn): the parasite growth, % of DMSO control in assay [1] was 81.6%. Moreover, in assay [2], the parasite growth remaining, % of DMSO control (lower = more inhibition) was found to be 93.8%.
On the same counts, the results for `CC(=O)NCC(=O)N1[C@H]2CC[C@H]1c1cc(Nc3ncc(C(F)(F)F)c(NC4CCC4)n3)ccc12` are 8.18% and 15.3%.
Taken in the same sequence, the figures for `CC[C@]12C=CCN3CC[C@@]4(c5cc([C@@]6(C(=O)OC)C[C@H]7C[C@@H](C(C)(F)F)CN(Cc8c6[nH]c6ccccc86)C7)c(OC)cc5N(C)[C@H]4[C@@](O)(C(=O)OC)[C@H]1OC(C)=O)[C@@H]32` were 17% and 12.3%.
On the same counts, the results for `CC1(C)[C@H](O[C@H]2O[C@H](C(=O)O)[C@@H](O)[C@H](O)[C@H]2O[C@@H]2O[C@H](C(=O)O)[C@@H](O)[C@H](O)[C@H]2O)CC[C@@]2(C)[C@H]1CC[C@]1(C)[C@H]2C(=O)C=C2[C@H]3C[C@@](C)(C(=O)O)CC[C@]3(C)CC[C@]21C` are 99.2% and 97.4%.
In assay [1], `CCCCCCCCc1ccc(CCC(N)(CO)CO)cc1` gave a parasite growth, % of DMSO control of 9.21%. The parasite growth remaining, % of DMSO control (lower = more inhibition) in assay [2] turned out to be 14.6%.
Taken in the same sequence, the figures for `CC(C)[C@H](CO)Nc1nc(Nc2cccc(Cl)c2)c2ncn(C(C)C)c2n1` were 8.7% and 21.1%.
`CC(C)(N)c1ccc(-c2nc3ccccc3nc2-c2ccccc2)cc1`: the parasite growth, % of DMSO control in assay [1] worked out at 21.6%. The parasite growth remaining, % of DMSO control (lower = more inhibition) in assay [2] came to 18.1%.
On the same counts, the results for `Nc1ccc(C(=O)Nc2cccc(-c3nc(N4CCOCC4)c4oc5ncccc5c4n3)c2)cn1` are 6.14% and 6.97%.
On the same counts, the results for `CCCCC(=O)O[C@]1(C(=O)CO)[C@@H](C)C[C@H]2[C@@H]3CCC4=CC(=O)C=C[C@]4(C)[C@@]3(F)[C@@H](O)C[C@@]21C` are 13.5% and 78.8%.
Taken in the same sequence, the figures for `CC(C)Oc1ccc(C(=O)N[C@H](CNC(=O)CN(C)C)Cc2ccc(-c3cn4cccc([C@H](C)O)c4n3)cc2)cc1Cl` were 5.62% and 8.81%.
`CC(C=CC=C(C)C=CC1=C(C)CCCC1(C)C)=CC=CC=C(C)C=CC=C(C)C=CC1=C(C)CCCC1(C)C` had a parasite growth, % of DMSO control in assay [1] of 11.9%. In addition, the parasite growth remaining, % of DMSO control (lower = more inhibition) in assay [2] was 92.7%.
Taken in the same sequence, the figures for `O=c1ccn([C@@H]2O[C@H](CO)[C@H](O)[C@@H]2F)c(=O)[nH]1` were 187% and 100%.
On to `CC(=O)OCC(=O)[C@@]1(O)CC[C@H]2[C@@H]3CCC4=CC(=O)CC[C@]4(C)[C@@H]3C(=O)C[C@@]21C`, for which the parasite growth, % of DMSO control in assay [1] was 68.4%. The parasite growth remaining, % of DMSO control (lower = more inhibition) in assay [2] worked out at 93.2%.
`NC(=O)Nc1cc(-c2ccc(CN3CCOCC3)cc2)sc1C(N)=O` yielded a parasite growth, % of DMSO control in assay [1] of 27.3%. Moreover, the parasite growth remaining, % of DMSO control (lower = more inhibition) in assay [2] came to 46.5%.
On the same counts, the results for `CCOc1cc2c(c(F)c1OCC)C(=N)N(CC(=O)c1cc(N3CCOCC3)c(OC)c(C(C)(C)C)c1)C2` are 5.53% and 7.24%.
In assay [1], `CC(C)(C)c1nc2c3cc[nH]c(=O)c3c3cc(F)ccc3c2[nH]1` yielded a parasite growth, % of DMSO control of 59.4%. The parasite growth remaining, % of DMSO control (lower = more inhibition) in assay [2] was 94.4%.
Compound `COc1cc(OC)c(NC(=O)Nc2cc(C)on2)cc1Cl` showed a parasite growth, % of DMSO control in assay [1] of 69.1%. For the same compound, in assay [2], the parasite growth remaining, % of DMSO control (lower = more inhibition) turned out to be 100%.
On the same counts, the results for `CC(C)C[C@H](NC(=O)[C@@H](NC(=O)c1cccc(-c2ccccc2)n1)[C@@H](C)O)B(O)O` are 4.97% and 8.79%.
With `Oc1ccc(-c2ccc(-c3cc(Nc4cccc(CNC5CC5)c4)n[nH]3)cc2)c(O)c1`, in assay [1], the parasite growth, % of DMSO control was 9.07%. The parasite growth remaining, % of DMSO control (lower = more inhibition) in assay [2] came to 13.4%.
Regarding `COc1ccc(C[C@@H](C)[C@@H](C)Cc2ccc(OC)c(OC)c2)cc1OC`, the parasite growth, % of DMSO control in assay [1] amounted to 62.3%. Moreover, the parasite growth remaining, % of DMSO control (lower = more inhibition) in assay [2] worked out at 87.5%.
`CCOC(=O)[C@H](CCc1ccccc1)N[C@@H](C)C(=O)N1[C@@H](C(=O)O)C[C@H]2CCC[C@@H]21`: in assay [1], the parasite growth, % of DMSO control turned out to be 8.54%. Besides, the parasite growth remaining, % of DMSO control (lower = more inhibition) in assay [2] worked out at 9.73%.
On the same counts, the results for `CN1CCCN(C(=O)c2cccc(-c3ccc(C=C4C(=O)Nc5ccc(Cl)cc54)o3)c2)CC1` are 3.74% and 5.68%.
For `NC(=O)N1CCC(CC(=O)N2CCC([C@H]3c4ncc(Br)cc4CCc4cc(Cl)cc(Br)c43)CC2)CC1`, the parasite growth, % of DMSO control in assay [1] was found to be 5.47%. The parasite growth remaining, % of DMSO control (lower = more inhibition) in assay [2] is 10.6%.
On the same counts, the results for `Cc1ccc([N+](=O)[O-])cc1S(=O)(=O)N(C)N=Cc1cnc2ccc(Br)cn12` are 5.89% and 11.3%.
Taken in the same sequence, the figures for `CS[C@H]1SC[C@@H]2C(=O)N(C)[C@H](C(C)C)C(=O)OC[C@H](NC(=O)c3cnc4ccccc4n3)C(=O)N[C@H](C)C(=O)N(C)[C@@H]1C(=O)N(C)[C@H](C(C)C)C(=O)OC[C@H](NC(=O)c1cnc3ccccc3n1)C(=O)N[C@H](C)C(=O)N2C` were 7.68% and 5.94%.
`Oc1cc2c(cc1O)C1c3ccc(O)c(O)c3OCC1(O)C2` (stereo not drawn) displayed a parasite growth, % of DMSO control in assay [1] of 13%. Also, the parasite growth remaining, % of DMSO control (lower = more inhibition) in assay [2] came out at 106%.
On the same counts, the results for `COc1cc(C[C@@H](CO)[C@H](CO)Cc2ccc(O)c(OC)c2)ccc1O` are 90.4% and 100%.
Taken in the same sequence, the figures for `C#C[C@]1(O)CC[C@@H]2[C@@H]3CCc4cc(O)ccc4[C@H]3CC[C@@]21C` were 75.9% and 90.7%.
`C[C@@H]1[C@H](C)CC[C@]2(C(=O)O)CC[C@]3(C)C(=CC[C@@H]4[C@@]5(C)C[C@@H](O)[C@H](O)[C@@](C)(CO)[C@H]5CC[C@]43C)[C@@H]12` yielded a parasite growth, % of DMSO control in assay [1] of 68.7%. For the same compound, in assay [2], the parasite growth remaining, % of DMSO control (lower = more inhibition) came to 90.5%.
As for `CCCCOc1ccc(C(=O)Nc2ccc(F)cc2F)cc1`, the parasite growth, % of DMSO control in assay [1] was 108%. Moreover, the parasite growth remaining, % of DMSO control (lower = more inhibition) in assay [2] is 95.7%.
Take `C[C@@H](Cc1cc2c(c(C(N)=O)c1)N(CCCO)CC2)NCCOc1ccccc1OCC(F)(F)F`: the parasite growth, % of DMSO control in assay [1] came out at 48.1%. Moreover, the parasite growth remaining, % of DMSO control (lower = more inhibition) in assay [2] is 84%.
On the same counts, the results for `COc1ccc2c(c1OC)C(=O)OC2[C@H]1c2c(cc3c(c2OC)OCO3)CCN1C` (stereo partly drawn) are 17.1% and 20.7%.
On the same counts, the results for `O=S(=O)(O)CCSSCCS(=O)(=O)O` are 79.5% and 89%.
Taken in the same sequence, the figures for `CCOC(=O)[C@@H](N)Cc1ccc(-c2cc(O[C@H](c3ccc(Cl)cc3-n3ccc(C)n3)C(F)(F)F)nc(N)n2)cc1` were 5.93% and 28.1%.

(Values after PubChem BioAssay (NCATS).)
